In the library only some 9.9% were active in any assay of this set; here they are far more common.
KB-3-1 tox: KB-3-1 parental cell cytotoxicity. KB-3-1 viability, CellTiter-Glo ATP luminescence, 72 h. Potency, µM (highest dose often 46.1 µM), most hits filed as cytotoxic. actives 1.4% (n = 400,000). AID 1347075; note: potency is the fitted concentration of half-maximal effect; % is set by controls: 0 for no effect and ±100 for the full control effect; nearly all actives have a fitted effect of over 60% in size
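Viability of parental KB-3-1 cells, measured by CellTiter-Glo luminescence, followed a 72 h incubation at 37 °C with pinned compounds in phenol-red-free DMEM containing 10% FBS.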
KB-V1 cytotox: kills drug-selected multidrug resistant KB-V1 cells. KB-V1 MDR cells viability, CellTiter-Glo, 72 h. Potency, µM (titrated, usually from 46.1 µM), hits mostly cytotoxic. actives 3.4% (n = 400,000). AID 1347076; note: potency is the fitted concentration of half-maximal effect; % is set by controls: 0 for no effect and ±100 for the full control effect; nearly all actives have a fitted effect of over 60% in size
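Luminescent ATP read-out (CellTiter-Glo, 10 min) measures survival of drug-selected KB-V1 MDR cells after 72 h, 37 degrees C compound exposure. Medium: phenol-red-free DMEM, 10% FBS. Values from fitted concentration-response curves.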
MCF10A rerep: inducers of DNA re-replication in MCF 10A breast cells; MCF 10A DNA re-replication, Hoechst nuclear intensity, 48 h; Potency, µM (doses to about 46.1 µM), without a hit: at the highest dose activity, positive = re-replication, usual class: activators; actives 2.9% (n = 350,000); note: potency is the fitted concentration of half-maximal effect; % of control where 0% means no effect; nearly all actives have a fitted effect of over 50% in size
SW480 rerep: inducers of DNA re-replication in SW480 colon cancer cells. AID 624297. SW480 DNA re-replication, Hoechst DNA content imaging, 48 h. Potency, µM (titrated, usually from 46.1 µM), without a hit: at the top dose re-replication activation, actives largely listed as activators. actives 1.8% (n = 340,000); note: potency is the fitted concentration of half-maximal effect; % of control where 0% means no effect; nearly all actives have a fitted effect of over 55% in size
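First, 250 cells per well were seeded. Next, compound or vehicle (23 nL) was pinned in, plates sat 48 hr at 37 C. Finally Hoechst was added for 40 min before fluorescence scanning.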
IL-1B inflam inh: blocks inflammasome-driven IL-1 beta release | THP-1 LPS/ATP IL-1B secretion, AlphaLISA, 16 h; active compounds read low | activity change, % at 57.5 µM | actives 4.7% (n = 360,000) | AID 743279; in the data active = activity change below about -50%; inconclusive = mostly about -30% to -49%; note: % is set by controls: 0 for no effect and ±100 for the full control effect
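THP-1 cells pretreated 1 hr with compounds (up to 57.5 uM final), then stimulated with LPS (250 ng/mL final) plus ATP (1.25 mM final); secreted IL-1B measured by AlphaLISA after 16 hr, decreased signal indicating inhibition.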
* = called active by the depositor; i = inactive; ? = inconclusive; . = no result given; [ ] = another dose, or the depositor's remark. Unless noted, calls come from the whole dose curve; as a rule, active = well fitted curve in the direction sought with a large enough effect; inconclusive = small, poorly fitted or top-dose-only effect, or another doubt; inactive = no such curve, though single readings can be large; an effect the other way counts as inactive or inconclusive.

SMILES | KB-3-1 tox | KB-V1 cytotox | MCF10A rerep | SW480 rerep | IL-1B inflam inh
CC12CN(C(=O)c3ccccc3Br)CC(C)(CN(C(=O)c3ccccc3Br)C1)C2=O | i | ? | 0% | ? | 24
COc1ccc(S(=O)(=O)N(CC(=O)Nc2cccc(C)c2)c2ccc(C)cc2)cc1OC | i | ? | . | . | .
OC(CNc1nc(-c2cccnc2)nc2ccccc12)c1ccccc1 (centres undefined) | i | ? | 21% | ? | -66*
CCOC(=O)c1oc2ccccc2c1NC(=O)COc1cccc(OC)c1 | i | i | -12% | 1% | 47
COc1cc(C2Nc3ccccc3C(=O)N2c2ccccc2)c(Br)cc1OCC(=O)O (centres undefined) | i | i | -6% | 23µM* | 0
c1ccc(CC2=NCCN2)cc1 | i | i | -1% | -24% | -13
O=C(NCCSCc1ccco1)c1ccc(CN2CCOCC2)cc1 | i | i | 1% | -12% | 15
CCOC(=O)C(C)NC(=O)CCc1nnc2ccc(N3CCC(C)CC3)nn12 (centres undefined) | i | i | 26µM* | -11% | -97*
O=C(Nc1ccccc1)Nc1ccc(Oc2cccnc2)nc1 | i | i | -4% | -7% | -6
CCc1ccc(/C(C)=N\Nc2ccc([N+](=O)[O-])cc2)cc1 | i | i | 9.2µM* | 15µM* | -12
COc1ccc(-c2noc(N3CCCC(C(=O)Nc4ccc(C(C)=O)cc4)C3)n2)cc1 (centres undefined) | i | i | 13% | -7% | ?
Cc1cc(C)cc(NC(=O)Cn2c(=O)n(CCC(C)C)c(=O)c3cccnc32)c1 | i | i | . | . | .
COc1ccc(/C=C2\CCC(C3CCCC3)C2=O)c(OC)c1 (centres undefined) | i | i | 1% | -7% | 58
Cc1nc(N2CCN(c3ccccn3)CC2)c2c(C)c(C(=O)Nc3ccc(F)cc3Cl)sc2n1 | ? | ? | 16µM* | ? | ?
CCC(=O)OCC(=O)[C@@]1(OC(=O)CC)[C@H](C)C[C@@H]2[C@@H]3[C@H]([C@@H](O)C[C@@]21C)[C@]1(C)C=CC(=O)C=C1C[C@@H]3Cl | . | . | 2%[20.6 µM] | -4%[20.6 µM] | .
CN(N=O)c1ccc2c(c1)Cc1ccccc1-2 | i | i | . | . | .
CCCC(C(=O)NCc1ccco1)N(C(=O)CNS(=O)(=O)c1ccccc1)c1ccc(OC)cc1 (centres undefined) | i | i | 3% | 11%[1.84 µM] | -12
CC(=O)Nc1ccc(OCC(=O)N2CCC(Cc3ccccc3)CC2)cc1 | i | ? | 21% | -6% | -53*
O=C(c1ncc[nH]1)c1cccs1 | ? | i | 5% | -6% | -7
CCN(C(=O)c1cc2c(s1)-c1c(C)cccc1OC2)c1ccccc1F | i | i | . | . | .
Cc1nc(NC(=O)CN(C)S(=O)(=O)c2ccc(Br)cc2)sc1C | i | 18µM* | -2% | -5% | -18
Cc1cc(NS(=O)(=O)c2ccc(NC(=O)Cc3ccc(Cl)c(Cl)c3)cc2)no1 | i | i | -1% | 0% | 14
O=C(O)CCc1ccc(-c2ccc(Cl)cc2)n1-c1cccc(C(F)(F)F)c1 | i | i | . | . | .
Cc1ccc(C)c2[nH]c(=O)c(CN(CC3CCCO3)C(=S)NCc3ccco3)cc12 (centres undefined) | i | i | ? | 15% | -77*
COc1ccc(NC(=O)CN(c2ccc([N+](=O)[O-])cc2)S(=O)(=O)c2ccccc2)cc1 | i | 16µM* | ? | ? | 13
SMILES | KB-3-1 tox | KB-V1 cytotox | MCF10A rerep | SW480 rerep | IL-1B inflam inh
CCc1nnc(NS(=O)(=O)c2ccc(NC(=O)CCC(=O)OC)cc2)s1 | i | i | 0.58µM* | -17% | 39
O=C(N/C(=C\c1ccc(Br)cc1)C(=O)N1CCOCC1)c1ccc([N+](=O)[O-])cc1 | i | i | 24% | -3% | 8
NC(=O)Cn1cc(/C=N/NC(=O)c2ccc(Cn3cc(Cl)cn3)o2)c(-c2ccccc2)n1 | i | i | 0% | -5% | 22
O=C(CCn1c(=O)oc2cc(Cl)ccc21)Nc1ccc(N2CCOCC2)cc1 | i | ? | -16% | 2% | 5
COc1ccc(COc2cc(-c3cccc(OC)c3)nc3ccc(NC(=O)c4ccc(Cl)cc4)cc23)cc1 | ? | i | 26µM* | 23µM* | 104
COc1ccc(CC(=O)NCC2CCCN(Cc3ccccc3OC)C2)cc1 (centres undefined) | i | i | 3% | 11% | -17
Cc1ccn2cc(-c3cccc(S(=O)(=O)N4CCCC4)c3)nc2c1 | i | ? | 10% | 1% | -61*
COc1ccc(NS(=O)(=O)c2ccc(N3CCOCC3)c(N)c2)cc1 | ? | 18µM* | -1% | -7% | -21
COc1cc(C(=O)N/N=C/c2ccc(OC(=O)c3ccccc3Cl)cc2)ccc1O | . | . | 20% | 1% | -72*
Cn1c(-c2ccccc2)cnc1SCC(=O)N1CCCc2ccccc21 | i | 5.8µM* | 20% | -3% | ?
O=C1C=CCC(/C=C/c2ccccc2)O1 (centres undefined) | ? | ? | 15µM* | 16µM* | -103*
Cc1[nH]c(=O)c(C(=O)/C=C/c2ccccc2F)c2c1CCCC2 | 6.5µM* | 6.5µM* | 3.3µM* | 4.1µM* | -97*
CC(C)OCCCNC(=O)c1ccc2c(c1)NC(=O)c1ccccc1S2 | i | ? | 17% | ? | 21
CC(C)NC[C@H]1CCc2cc(CO)c([N+](=O)[O-])cc2N1 | . | . | -5%[20.6 µM] | -6%[20.6 µM] | .
C/C(=N\NC(N)=S)c1ccc(-n2ccnc2)cc1 | i | i | 1% | 1% | 0
Cc1ccc(S(=O)(=O)N2CCCC2C(=O)N(C)Cc2cccs2)cc1 (centres undefined) | i | 21µM* | 7% | -6% | 5
Cc1cccc(NC(=O)CNC(=O)COc2ccc(-c3ccc(C#N)cc3)cc2)c1C | i | i | 0% | 8% | 5
CN(C)CCC1(C2=CCCC2)CC/C(=C/c2ccc(Cl)cc2)C1=O (centres undefined) | i | i | ? | ? | -111*
O=[N+]([O-])c1ccc2[nH]c(O)c(N=Nc3ccc(F)cc3)c2c1 | i | i | ? | ? | 21
O=C(c1ccc(NS(=O)(=O)c2ccccc2)cc1)N1CCCCCC1 | i | ? | -2% | -5% | i
OC(CNCc1ccccc1F)(c1ccc(F)cc1)c1ccc(F)cc1 | i | ? | -5% | 0% | -80*
O=C(Nc1ccccc1Cl)N1CCN(c2ccccn2)CC1 | ? | 16µM* | -1% | -18% | -22
O=C(Nc1ccccc1Oc1cccnc1)C1CCCN(C/C=C/c2ccc(F)cc2)C1 (centres undefined) | . | . | ? | 10% | -59*
CCOC(=O)Cc1csc(NC(=O)Cn2cnc3c2c(=O)n(C)c(=O)n3C)n1 | i | i | -3% | 4% | 13
Cc1cc(Cl)ccc1NC(=S)NCCC(c1ccccc1)c1ccccc1 | ? | ? | 13µM* | 0%[9.22 µM] | -8
Cc1nn(Cc2cccc(C(=O)N3N=C(C(F)F)CC3(O)C(F)F)c2)c(C)c1[N+](=O)[O-] (centres undefined) | i | 8.2µM* | ? | -4% | 35

Screening data as filed in PubChem.
